{"source": "ChEMBL document CHEMBL3988442", "about": "“University of Dundee, Small-Polar-MMV Screening Library” (2021)", "note": "About 950 (1.4%) of roughly 69,000 compounds showed an effect of 50% or more. This excerpt belongs to a sample that is enriched for strong results."}
{"system": "Mycobacterium tuberculosis", "experiment": "Cornell M. t heat shock assay; note: in the data most compounds retested in dose-response had high values", "assay_type": "functional, organism-based", "parameters": "dose or concentration left out as unconfirmed", "units": {"Percent Effect": "%"}}
{"smiles": "O=C(O)C(F)(F)F.O=C(O)C(F)(F)F.O=C(c1cccnc1)N1Cc2nccn2CC(COc2cccnc2)C1", "note": "(centres undefined)", "Percent Effect": -22.14}
{"smiles": "CC(C)CC(=O)Nc1ccc2c(c1)ncn2CC(=O)NCCN(C)C", "Percent Effect": 65.51}
{"smiles": "CN(C)C(=O)CC1CC2(CCN(CC3CC3)CC2)c2cc(F)ccc21.O=C(O)C(F)(F)F", "note": "(centres undefined)", "Percent Effect": -15.82}
{"smiles": "O=C(CN1CCc2ccccc21)Nc1ccc(OC(F)F)cc1", "Percent Effect": 99.06}
{"smiles": "Cn1cc(CN2CCC[C@]3(C[C@H](Oc4ncccc4F)CO3)C2)cn1.O=C(O)C(F)(F)F.O=C(O)C(F)(F)F", "Percent Effect": 15.03}
{"smiles": "CN1[C@H]2CC[C@@H]1CN(C(=O)c1ccc(-c3ccccc3)[nH]1)CC2", "Percent Effect": 5.823}
{"smiles": "O=C(O)C(F)(F)F.O=S(=O)(C1CC1)N1CCCn2cnc(COc3cccnc3)c2C1", "Percent Effect": 9.967}
{"smiles": "CC(=O)N1N=C(c2ccccc2)OC1C(=O)N(C)CCc1ccccc1", "note": "(centres undefined)", "Percent Effect": 0.1011}
{"smiles": "CS(=O)(=O)N1CCCC1c1cccc(Nc2nccs2)n1", "note": "(centres undefined)", "Percent Effect": 92.85}
{"smiles": "Cc1nc(CN2C[C@@H]3CN(C(=O)c4cccn4C)C[C@@H]3C2=O)cs1.O=C(O)C(F)(F)F", "Percent Effect": -10.46}
{"smiles": "Cc1ccc(-c2cn[nH]c2C2CCCN(c3nccc(N)n3)C2)cc1", "note": "(centres undefined)", "Percent Effect": 65.07}
{"smiles": "COc1nccnc1N1C[C@@H]2CC[C@H](C1)N(CC=C(C)C)C2=O", "Percent Effect": -19.62}
{"smiles": "CN(C)c1nc2c(c(N3CCc4ccccc4C3)n1)CCNC2", "Percent Effect": 101.7}
{"smiles": "COc1ncc(-c2cc(NC3CCCC3)nc3[nH]ccc23)c(OC)n1", "Percent Effect": 102}
{"smiles": "CCC(CN1CCOCC1)n1cncc1-c1ccc2c(c1)CCN2CC.Cl", "note": "(centres undefined)", "Percent Effect": 100.9}
{"smiles": "Cc1cccn2cc(CN3CCCC(c4ccn[nH]4)C3)nc12", "note": "(centres undefined)", "Percent Effect": 23.59}
{"smiles": "O=C(O)C(F)(F)F.O=C(c1ccco1)N1CC[C@@H]2CN(C3CCOCC3)CCO[C@@H]2C1", "Percent Effect": 13.99}
{"smiles": "O=C(c1cccs1)N1CC[C@H]2C[C@@H](c3nnc(C4CC4)o3)O[C@@H]2C1", "Percent Effect": 56.75}
{"smiles": "Cl.NC(=O)CCc1cccc(C2CCNCC2)n1", "Percent Effect": 3.085}
{"smiles": "COCc1ccc(C(=O)N2CCC(c3cc4ncc(C)nc4[nH]3)C2)cc1", "note": "(centres undefined)", "Percent Effect": 6.722}
{"smiles": "Cc1nc(Nc2nnc(C)s2)cc(C2CCCN2)n1.Cl", "note": "(centres undefined)", "Percent Effect": -7.337}
{"smiles": "COc1ccccc1C(C)N(C)Cc1nc2c(cnn2C)c(=O)[nH]1", "note": "(centres undefined)", "Percent Effect": 82.45}
{"smiles": "CC(C)=CCN1C(=O)[C@H]2CC[C@@H]1CN(C(=O)CCc1n[nH]c(C)c1C)C2", "Percent Effect": -27.57}
{"smiles": "Br.CCOc1ccc(N(CC(=O)c2ccccc2)C2=NCCCCC2)cc1", "Percent Effect": 104.1}
{"smiles": "Cc1cc(C(=O)Nc2cc(C3CC3)n[nH]2)c2c(C)nn(C)c2n1", "Percent Effect": 28.31}
{"smiles": "CC(C)Cc1ncc2c(n1)CN(c1nccc(N(C)C)n1)C2", "Percent Effect": 7.671}
{"smiles": "CC(C)(CO)CNC(=O)c1cc(-c2cc[nH]n2)n2ccccc12.O=C(O)C(F)(F)F", "Percent Effect": 10.76}
{"smiles": "Cn1c2c(ccc1=O)CCN(Cc1ccoc1)CC2.O=C(O)C(F)(F)F", "Percent Effect": -16.65}
{"smiles": "CC(C)C(=O)N1CCC(C)(c2cc(O)[nH]n2)CC1", "Percent Effect": 1.922}
{"smiles": "Cl.O=c1c2sccc2nc2n1CCN(Cc1ccsc1)CC2", "Percent Effect": -19.75}
{"smiles": "O=C(O)C(F)(F)F.O=C(O)C(F)(F)F.O=C1COC2(CCN(Cc3ccncc3)CC2)CN1", "Percent Effect": -17.34}
{"smiles": "O=C(CCn1c(=O)oc2ccccc21)NCC(O)c1ccccc1", "note": "(centres undefined)", "Percent Effect": 71.18}
{"smiles": "Fc1ccccc1CC1CCN(Cc2nccs2)CC1", "Percent Effect": 7.97}
{"smiles": "CN(Cc1cccc2cccnc12)C1CCS(=O)(=O)C1.O=C(O)CC(O)(CC(=O)O)C(=O)O", "note": "(centres undefined)", "Percent Effect": -10.77}
{"smiles": "O=C(O)C(F)(F)F.O=C(O)C(F)(F)F.c1cncc(N2CCCn3nnc(CN4CCCCC4)c3C2)c1", "Percent Effect": 0.6199}
{"smiles": "CN1CCC2(CC1)CC(NC(=O)c1csnn1)c1ccccc1O2.O=C(O)C(F)(F)F", "note": "(centres undefined)", "Percent Effect": 76.95}
{"smiles": "CCc1cnc(N2CCC3(CC(=O)N(Cc4csc(C)n4)C3)C2)nc1.O=C(O)C(F)(F)F", "note": "(centres undefined)", "Percent Effect": 1.546}
{"smiles": "CO[C@@H]1CCN(C(=O)c2ccsc2)[C@@H]2CN(CC3CC3)C[C@@H]21.O=C(O)C(F)(F)F", "Percent Effect": 9.15}
{"smiles": "Cc1nn(-c2cc(Cl)cc(Cl)c2)c(C)c1CCC(=O)O", "Percent Effect": 19.8}
{"smiles": "O=C(O)C(F)(F)F.O=S(=O)(c1cccs1)N1CCCC2(COCCN(c3cccnc3)C2)C1", "note": "(centres undefined)", "Percent Effect": 1.74}
{"smiles": "CC(C)(O)CN1CCC(=O)N(Cc2ccco2)Cc2cc(F)ccc21", "Percent Effect": -9.768}
{"smiles": "Cc1cccc(CN2CCCC3(CCN(C4CCSCC4)C3)C2=O)c1", "note": "(centres undefined)", "Percent Effect": 68.24}
{"smiles": "O=C(Nc1cccnc1)[C@H]1C[C@@H]2CN(C(=O)NC3CCCC3)C[C@H]1O2", "Percent Effect": -0.1164}
{"smiles": "CC(=O)N1CCC[C@@H](NCc2ccc(F)cc2)[C@@H]1c1ccc(C)s1", "Percent Effect": 15.69}
{"smiles": "Cc1cnn(CC(C)NCc2csc(-c3ccsc3)n2)c1", "note": "(centres undefined)", "Percent Effect": 27.16}
{"smiles": "Cl.N#Cc1ccc(NC(=O)C2CSCN2)cc1", "note": "(centres undefined)", "Percent Effect": 75.04}
{"smiles": "Cc1cnn(CC2CCCCN2Cc2cnc(C)s2)c1", "note": "(centres undefined)", "Percent Effect": 18.92}
{"smiles": "O=C(O)C(F)(F)F.O=C(O)C(F)(F)F.c1ccc(OC[C@]23COC[C@H]2CN(C2CCOCC2)C3)nc1", "Percent Effect": -7.98}
{"smiles": "COCC(=O)N1CCCCC1c1ccnc(Nc2cnccn2)n1", "note": "(centres undefined)", "Percent Effect": -6.25}
{"smiles": "CC(C)COC(=O)N1CC(=O)N(CCc2ccccc2)CC(O)C1", "note": "(centres undefined)", "Percent Effect": 34.47}
{"smiles": "Cc1ccsc1-c1cccc(-c2ccn(CC3CCNC3)n2)c1", "note": "(centres undefined)", "Percent Effect": 84.67}
{"smiles": "O=C(CCn1cc(Cl)cn1)N1C[C@@H]2CC[C@H](C1)N(Cc1ccccn1)C2", "Percent Effect": 7.885}
{"smiles": "CNC(=O)C1Cn2ccnc2C2(CCN(Cc3cccs3)CC2)O1.O=C(O)C(F)(F)F.O=C(O)C(F)(F)F", "note": "(centres undefined)", "Percent Effect": -16.91}
{"smiles": "Cn1cc(CN2CCC3(CCCN3Cc3cccnc3)CC2)cn1.O=C(O)C(F)(F)F.O=C(O)C(F)(F)F.O=C(O)C(F)(F)F", "Percent Effect": -39.86}
{"smiles": "COc1cccc(Cn2c(C3CCNCC3)cc3cccnc32)c1.Cl", "Percent Effect": 0.437}
{"smiles": "COCCN1CCC12CCN(C(=O)c1ccc(C)nc1)C2.O=C(O)C(F)(F)F", "note": "(centres undefined)", "Percent Effect": 29.56}
{"smiles": "Cc1ccc(Oc2cc(F)ccc2O[C@@H]2CCC[C@@H](N)[C@H]2O)cc1", "Percent Effect": 103.2}
{"smiles": "CCOc1cccc2c1OCC(=O)N(c1ccc(N(C)C)cc1)C2", "Percent Effect": 78.25}
{"smiles": "Cn1nc(CN2CCCN(C3CCCC3)CC2)c2c(Cl)cccc21", "Percent Effect": 57.91}
{"smiles": "CC(=O)c1ccc(NC(=O)c2ccc3c(c2)C2(CCCCC2)CN3)cc1.O=C(O)C(F)(F)F", "Percent Effect": 36.54}
{"smiles": "CN1CCCc2cc(-c3cncn3CCNC3CCS(=O)(=O)C3)ccc21.Cl", "note": "(centres undefined)", "Percent Effect": -0.7285}
{"smiles": "Cc1c(-c2cc(C(F)(F)F)nc(N3CCC(N)CC3)n2)cnn1C", "Percent Effect": -8.82}
{"smiles": "COc1ccc2c(c1)CN(C)C(=O)CCN2CC(O)C(F)(F)F", "note": "(centres undefined)", "Percent Effect": 35.74}
{"smiles": "Cc1cc(=O)n(CC(=O)Nc2ccc(Cl)cc2)nc1C", "Percent Effect": -4.62}
{"smiles": "O=C(O)C(F)(F)F.O=C(O)C(F)(F)F.c1cncc(CN2CCc3ncnc(C4CCOC4)c3CC2)c1", "note": "(centres undefined)", "Percent Effect": -9.628}
{"smiles": "CC(C)NC(=O)CC1COC2(CCN(Cc3ccccc3)CC2)C1.O=C(O)C(F)(F)F", "note": "(centres undefined)", "Percent Effect": -5.683}
{"smiles": "COCCC(=O)Nc1ccnn1-c1ccccc1", "Percent Effect": -7.442}
{"smiles": "Cc1noc(C2CCN(C(=O)CCc3ccccn3)CC2)n1", "Percent Effect": 13.4}
{"smiles": "COCCN(C)C1COC2(CCN(Cc3ccccn3)CC2)C1.O=C(O)C(F)(F)F.O=C(O)C(F)(F)F", "note": "(centres undefined)", "Percent Effect": -27.77}
{"smiles": "Cl.O=C(c1cccnc1N1CCN(CCO)CC1)N1CCCC1", "Percent Effect": 2.64}
{"smiles": "Cn1cc(C2CCCN2CCCn2c(=O)oc3ccccc32)cn1", "note": "(centres undefined)", "Percent Effect": -2.71}
{"smiles": "Cc1ccc(N2CCC3(CCN(C(=O)N(C)C)CC3)CC2)nn1.O=C(O)C(F)(F)F", "Percent Effect": 0.5325}
{"smiles": "COc1ccc(Oc2ncccc2NC(=O)N2CC[C@H](O)C2)cc1", "Percent Effect": -5.111}
{"smiles": "CCc1cc(NCCN2CCNC2=O)n2nc(C)c(C)c2n1", "Percent Effect": -8.001}
{"smiles": "CCOCc1cnc2n1CCN(C(=O)c1ccoc1C)C2C", "note": "(centres undefined)", "Percent Effect": 26.88}
{"smiles": "CN1C(=O)CCC12CCN(c1ccc(C#N)cn1)CC2.O=C(O)C(F)(F)F", "Percent Effect": 8.745}
{"smiles": "Fc1cccc(Cl)c1CNCCOc1ccccn1", "Percent Effect": -12.87}
{"smiles": "Cc1ccc(CN(Cc2nc3c(cnn3C)c(=O)[nH]2)C(C)C)s1", "Percent Effect": -2.161}
{"smiles": "CC(C)n1nccc1NC(=O)CN1CCc2sccc2C1", "Percent Effect": -0.741}
{"smiles": "CNCC(=O)N1CCCC1c1n[nH]cc1-c1ccccc1F.Cl", "note": "(centres undefined)", "Percent Effect": -23.25}
{"smiles": "Fc1ccc(N2CCCN(c3ccc(Cn4ccnc4)cn3)CC2)cc1", "Percent Effect": 107.2}
{"smiles": "Cc1ccc(CNC(CN2CCN(C)CC2)c2ccccc2)cc1C", "note": "(centres undefined)", "Percent Effect": 7.265}
{"smiles": "O=C(O)C(F)(F)F.O=C(O)C(F)(F)F.O=C(O)C(F)(F)F.c1ccc(NCc2cn3c(n2)CN(Cc2cccnc2)CC3)nc1", "Percent Effect": 2.185}
{"smiles": "Cc1cc(N2CCN(Cc3cn(C)nc3C)CC2)cc(C2CCNC2)n1.Cl", "note": "(centres undefined)", "Percent Effect": -5.922}
{"smiles": "O=C(O)C(F)(F)F.O=C(O)C(F)(F)F.c1cncc(N2CCOCC3(CCCN(Cc4cccs4)C3)C2)c1", "note": "(centres undefined)", "Percent Effect": -22.26}
{"smiles": "O=c1oc2ccccc2n1CCN(CC1CCOC1)C1CC1", "note": "(centres undefined)", "Percent Effect": -26.82}
{"smiles": "COc1ncccc1C(=O)N1CC[C@H]2C[C@H](c3nnc(C)[nH]3)O[C@@H]2C1.O=C(O)C(F)(F)F", "Percent Effect": -43.18}
{"smiles": "COCC(=O)N1CCCCC1c1ccnc(Nc2ncc(C)s2)n1", "note": "(centres undefined)", "Percent Effect": -16.88}
{"smiles": "CC(=O)Nc1cccc(CN2CCCC2C(=O)Nc2nccs2)c1", "note": "(centres undefined)", "Percent Effect": -15.37}
{"smiles": "CC(NC(=O)NCCCN1CCCC1)c1nncn1C", "note": "(centres undefined)", "Percent Effect": -5.961}
{"smiles": "COc1cc(C(=O)Nc2nc(C)no2)ccc1OC(F)F", "Percent Effect": 79.09}
{"smiles": "CC(=O)N1[C@H](CN(C)C)C[C@@H]2CN(C(=O)c3cccn3C)CC[C@@H]21.O=C(O)C(F)(F)F", "Percent Effect": -10.3}
{"smiles": "O=C(O)C(F)(F)F.O=C(c1cccnc1)N1CCC2(CCN(C(=O)N3CCCC3)CC2)C1", "Percent Effect": 2.065}
{"smiles": "CC(C)c1nnc2n1CC(CNCc1cccnc1)CC2", "note": "(centres undefined)", "Percent Effect": -38.13}
